Source: PubChem BioAssay (National Center for Advancing Translational Sciences (NCATS))
Sampled rows, rich in hits. Any-hit rate of the full collection: about 7.4%.
NPC1 promoter act: activators of NPC1 promoter | Huh7 NPC1 promoter luciferase reporter, 24 h | Potency, µM (top dose mostly 9.22 µM), for inactives: top-dose activation, most hits filed as activators | 2.4% of 320,000 active | AID 485313; note: % of control where 0% means no effect; nearly all actives have a fitted effect of over 60% in size
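Stably transfected Huh7 (NPC1 promoter→luciferase), 1500 cells/well in Opti-MEM + 10% FBS, 2 h settle, then compound 24 h at 37 °C. Luminescence after 10 min with Amplite reagent.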
Rab9 promoter act: Rab9 promoter activation; Huh7 Rab9 promoter-luciferase reporter, luminescence, 24 h; Potency, µM (doses to about 9.22 µM), without a hit: top-dose activation, negative = inhibition, hits mostly activators; 2.8% of 320,000 active; AID 485297; note: % of control where 0% means no effect; nearly all actives have a fitted effect of over 60% in size
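Rab9 promoter-driven luciferase in stably transfected Huh7 cells; 1500 cells/well rested 2 h, exposed to compound in DMSO for 24 h at 37 °C, 5% CO2. Luminescence read 10 min after adding luciferase reagent at ambient temperature.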
SMN2 splice up: SMN2 splice variant enhancement; 2.8% of 210,000 active; Potency, µM (titrated, usually from 46.1 µM), without a hit: at the highest dose activity change, positive = activation, hits mostly activators; HEK293 SMN2-luciferase splicing reporter, luminescence, 30-36 h; note: % of control where 0% means no effect; nearly all actives have a fitted effect of over 55% in size
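HEK293 cells carry an SMN2 minigene-luciferase reporter in which exon 7 inclusion puts luciferase in frame. Cells were seeded at 2000 cells/well, attached for 10-12 hours, then exposed to compounds for 30-36 hours at 37C before ONE-Glo luminescence.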
FLuc counter: inhibits or activates purified firefly luciferase, miR-21 counter-screen; P08659; purified FLuc, Km substrates, luminescence inhibition; 6.9% of 360,000 active; Potency, µM (titrated, usually from 57.5 µM), inactives show top-dose activity change, negative = inhibition, actives largely listed as inhibitors; AID 588342;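 note: plate controls were vehicle for no effect and reference inhibitor for full effect; nearly all actives have a fitted effect of over 55% in size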
Target sequence (P08659 whole entry, looked up): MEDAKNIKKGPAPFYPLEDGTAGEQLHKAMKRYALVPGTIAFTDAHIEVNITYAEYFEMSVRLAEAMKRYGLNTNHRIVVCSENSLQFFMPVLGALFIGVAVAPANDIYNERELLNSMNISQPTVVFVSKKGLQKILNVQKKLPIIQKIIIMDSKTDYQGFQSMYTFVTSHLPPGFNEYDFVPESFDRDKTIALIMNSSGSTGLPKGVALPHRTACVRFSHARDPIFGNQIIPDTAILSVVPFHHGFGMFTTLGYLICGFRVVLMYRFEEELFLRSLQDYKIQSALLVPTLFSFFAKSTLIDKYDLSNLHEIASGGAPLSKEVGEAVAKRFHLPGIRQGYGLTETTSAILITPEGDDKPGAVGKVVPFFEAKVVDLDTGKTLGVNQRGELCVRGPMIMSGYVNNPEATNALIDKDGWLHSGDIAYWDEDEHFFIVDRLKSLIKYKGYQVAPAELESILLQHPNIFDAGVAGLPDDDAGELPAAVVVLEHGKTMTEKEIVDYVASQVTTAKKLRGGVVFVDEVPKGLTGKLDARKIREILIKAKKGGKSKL
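Biochemical qHTS of compounds, final roughly 60 µM downward over six points, against 10 nM purified firefly luciferase using Km concentrations of substrates (10 uM D-luciferin, 10 uM ATP) in Tris acetate pH 7.5 buffer; luminescence output.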
p53 reactivator: restores transcriptional activity of mutant p53 | 0.063% of 320,000 active | H1299 p53-A138V BP100-luciferase reporter, luminescence, 24 h | Potency, µM (doses to about 92.2 µM), inactives show top-dose activity change, positive = activation, hits mostly activators; note: % of control where 0% means no effect; nearly all actives have a fitted effect of over 45% in size
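p53-null H1299 cells stably carrying temperature-sensitive p53-A138V and a BP100-luciferase reporter were pinned with compounds (4-point, 1:5 series) and held 24 hrs at 37 deg C. Luminescence was read 10 min after detection reagent.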
ELG1 genotoxic: inducers of genotoxicity in HEK293T ELG1-luciferase cells. HEK293T ELG1-luciferase reporter, luminescence, 16 h. Potency, µM (titrated, usually from 46 µM), inactives show at the top dose activity change, positive = activation, usual class: activators. 1.3% of 330,000 active. AID 504466; note: % of control where 0% means no effect; nearly all actives have a fitted effect of over 60% in size
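Step 1: seed 2,000 HEK293T ELG1-luciferase cells per well. Step 2: add compound or DMSO, incubate 16 hr at 37 °C. Step 3: ONE-Glo, 30 min at room temperature, read luminescence.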
Numbers without * were called inactive; ? = inconclusive; · = not tested or not shown; [ ] = another dose, or the depositor's remark. Calls come from the whole dose curve; as a rule, active = well fitted curve in the direction sought with a large enough effect; inconclusive = small, poorly fitted or top-dose-only effect, or another doubt; inactive = no such curve, though single readings can be large; an effect the other way counts as inactive or inconclusive. Potency is the fitted concentration of half-maximal effect.

SMILES	NPC1 promoter act	Rab9 promoter act	SMN2 splice up	FLuc counter	p53 reactivator	ELG1 genotoxic
Cc1ccc(C)c(OCCn2cc(C(=O)c3ccco3)c3ccccc32)c1	·	·	11%	-2%	·	·
Cc1cc2nc(/C(C#N)=C\c3ccc(-c4ccccc4C(=O)O)o3)[nH]c2cc1C	18%	5%	·	1.5µM*	·	3%
O=C(Nc1ccc2nc3ccccc3nc2c1)c1ccccc1	1.4µM*	0.56µM*	4µM*	1.7µM*	?	?
COc1ccc(OC)c(-c2csc(N(C)C(=O)c3ccco3)n2)c1	-8%	3%	·	?	·	6%
O=C(CSc1cn(Cc2ccccc2)c2ccccc12)Nc1nccs1	3.2µM*	2.5µM*	?	0.85µM*	?	4.6µM*
CCc1nc2cccnc2n1-c1ccc(CC(=O)Nc2ccccc2Cl)cc1	·	·	·	-9%	·	·
Cc1cccc(OCC(=O)Nc2c(C)ccc3nsnc23)c1C	·	·	-24%	1%	·	·
O=C(CSCc1cccc(Cl)c1)N/N=C/c1ccc(OCC(=O)N2CCCCC2)cc1	-2%	0%	-48%	2%	0%	-2%
Cc1ccc(C(=O)Nc2ccc3c(c2)C(=O)N(CC2CCCO2)C3=O)cc1 (centres undefined)	9%	2%	·	4.8µM*	-1%	-10%
Cc1ccc2nc(N3CCN(c4cccc(Cl)c4)CC3)c(-n3nc(C)cc3C)nc2c1	·	·	19%	8%	·	·
O=C(NN1CCOCC1)c1cc(-c2ccc(Br)cc2)nc2ccccc12	-2%	-4%	5%	?	-4%	0%
COc1cc(OC)cc(C(=O)Nc2cccc(-c3cn4ccsc4n3)c2)c1	·	·	·	6µM*	·	·
Oc1cccc(N2Cc3ccccc3C2)c1	-1%	-1%[1.84 µM]	·	?	11%	11%
Cc1ccc(/C=C(\C#N)C(=O)Nc2cccc(C)n2)cc1	4%	-2%	·	2.4µM*	3%	-3%
COc1ccccc1N1CCN(C(=O)CCS(=O)(=O)c2cc(Br)cc3c2N(C(=O)C2CC2)CC3)CC1	·	·	1%	6%	·	·
O=C(Nc1ccc(Cl)cn1)c1ccc2nccnc2c1	1.6µM*	?	·	12µM*	3%	?
CC1CCC(NC(=O)c2ccc(NS(=O)(=O)c3ccc4[nH]c(=O)[nH]c4c3)cc2)CC1 (centres undefined)	?	?	·	?	22%	18µM*
CN1CCN(c2ncc3ncc(=O)n(Cc4cccs4)c3n2)CC1	·	·	5%	·	·	·
COc1ccc(-n2nc(C(=O)N3CCCC(C)C3)c3c4ccccc4n(C)c3c2=O)cc1 (centres undefined)	·	·	1%	-7%	·	·
CCC(=O)Nc1cccc(-c2nnc(SCC(=O)c3ccccc3)n2C)c1	?	1.8µM*	3%	6µM*	15%	?
Cc1ccc2cc3cc(C(=O)N(C)c4ccccc4C)oc3nc2c1	·	·	16µM*	6.7µM*	·	·
NC(=O)COC(=O)C12CC3CC(CC(O)(C3)C1)C2	-8%	4%	7%	0%	-4%	1%
O=C(CSc1nnc(NC(=O)c2c(F)cccc2F)s1)Nc1ccccc1F	4%	23%	·	?	20%	15%
CC(C)CCN1C(=O)c2ccc(C(=O)Nc3ccccc3C(=O)O)cc2C1=O	4%	0%	·	21µM*	12%	4%
O=C(c1cnccn1)N1CCC[C@@]2(CCN(c3ccncc3)C2)C1	·	·	-3%	·	·	·
SMILES	NPC1 promoter act	Rab9 promoter act	SMN2 splice up	FLuc counter	p53 reactivator	ELG1 genotoxic
Cc1cccc(CNc2ncncc2-c2cccc(C#N)c2)c1	·	·	2%	·	·	·
COc1ccc(C(c2sc3ncnn3c2O)N2CCN(c3ccccc3F)CC2)cc1OC (centres undefined)	0%	1%	-26%	7.6µM*	12%	?
O=C(CSc1ncc(S(=O)(=O)c2ccc(Cl)cc2)c(=O)[nH]1)Nc1cccc(C(F)(F)F)c1	·	·	5%	?	·	·
COc1ccc2c(c1)c(=O)oc1c(C)c(OC(C)C(=O)N[C@@H](Cc3c[nH]c4ccc(O)cc34)C(=O)O)ccc12 (some centres undefined)	9%	-3%	·	12µM*	5%	-2%
Cc1ccc(-n2ncc(C(=O)N3CCN(c4cccc(C)c4C)CC3)c2C2CCNCC2)c(C)c1	·	·	·	1%	·	·
Cc1ccc(-c2cc(C(=O)Oc3ccccc3)c3cccc(C)c3n2)cc1	·	·	-2%	-5%	·	·
CN(C)c1cccc(C(=O)Nc2cccc(F)c2)c1	2.2µM*	2.8µM*	14µM*	19µM*	?	?
CCc1ccc(NC(=O)CCC(=O)c2ccc(C)cc2)cc1	-2%	-2%	·	-3%	-1%	-2%
O=C(Cc1ccccc1F)Nc1nc(-c2cccs2)cs1	?	?	-13%	11µM*	?	?
O=C(Nc1cccc([N+](=O)[O-])c1)c1ccc(CN2CCOCC2)cc1	22%	24%	·	17µM*	5%	7%
CCN(CC)c1ccc2c(C)c(-c3ccc(N)cc3)c(=O)oc2c1	23%	24%	?	24µM*	?	6%
COc1ccc(/C=C(\C#N)C(=O)OCC(=O)Nc2ccc(-c3nc4ccc(C)cc4s3)cc2)cc1	0.45µM*	0.4µM*	2.5µM*	1.7µM*	6%	0.65µM*
COc1ccccc1C(=O)Nc1ccccc1C(=O)OCc1cc(=O)n2c(C)csc2n1	·	·	·	0%	·	·
O=C(Nc1ccccc1Cl)c1ccc(COc2ccc3c(c2)CCC3)cc1	?	?	6.3µM*	-14%	5%	?
c1ccc(SCc2nc3ccccc3[nH]2)cc1	2.5µM*	2.2µM*	?	12µM*	6%	?
Cc1cnc(NC(=O)C2(c3ccccc3)CC2)s1	12%	30%	8%	-19%	3%	1%
COc1cccc(NC(=O)COC(=O)c2ccco2)c1	1%	2%	-7%	?	?	0%
COc1ccc(/C=C2\N=C(SC)N(c3ccccc3OC)C2=O)cc1	-6%	?	1.3µM*	?	6%	-14%
CN1C(=O)/C(=C\c2cc(N=Nc3ccccc3)ccc2O)SC1=S	-1%	11%	-35%	?	4%	-13%
O=C(N/N=C/c1ccccn1)c1cc(-c2ccc(Cl)cc2)nc2ccccc12	0%	-4%	-81%	6.7µM*	?	17%
CC(=O)Nc1ccc(C(=O)/C=C/c2ccco2)cc1	13%	22%	16%	9.5µM*	?	11%
COC(=O)c1ccc(-n2c(C)cc(C(=O)CSc3cccc[n+]3[O-])c2C)cc1	1%	-1%	8%	?	-6%	-3%
O=C(c1cccs1)c1no[n+]([O-])c1C(=O)c1cccs1	-42%	-40%	·	-22%	19%	?
CCCn1c(C)cs/c1=N\C(=S)Nc1ccccc1	9%	3%	1%	3%	3%	2%
O=C(Nc1nc2cc3c(cc2s1)OCO3)c1ccc(N2C(=O)CCC2=O)cc1	2%	9%	·	-10%	1%	-2%
COC(=O)c1sc(N2C(=O)c3oc4cc(C)c(C)cc4c(=O)c3C2c2ccccc2F)nc1C (centres undefined)	·	·	20%	-2%	·	·
CCOCCCNC(=O)c1cc2c(=O)[nH]c3ccccc3c2n1C	·	·	6%	1%	·	·
CCc1ccc(NC(=O)c2cnccn2)cc1	1.3µM*	1.3µM*	·	5.4µM*	8%	?
